Assay results reported in PubChem BioAssay AID1626 (SRMLSC, 2009).
Screen size: about 220,000 compounds; about 2,000 (0.91%) were called active. About 2% were inconclusive and are not listed. Cut-off read from the data, not from the text of the source: inconclusive = inhibition above about 80% without an active follow-up result; inactive = below that; test concentration not stated here. A selection follows. Measured potencies and affinities stand elsewhere.

assay: M. tuberculosis H37Rv growth inhibitors, H37Rv strain (AID 1626); conditions: active compounds read high, concentration not given here;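 note: bacteria incubated seven days before Alamar blue readout; 0% = bacteria only wells and 100% = bacteria with antibiotic wells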

Structure (SMILES)	inhibition
Cc1ccc(NCCC(=O)c2cccs2)cc1C	74.8% (inactive)
COc1ccc(C(=O)CNc2ccccc2CO)cc1	-0.7% (inactive)
COc1ccc(C(=O)CNc2ccccc2C#N)cc1	3.5% (inactive)
CCCOc1ccc(C(=O)CCNc2ccc(C)c(Cl)c2)cc1	69.1% (inactive)
Cc1ccc(NC(=O)CCC(=O)c2cccs2)cc1	1.21% (inactive)
O=C(CCNc1cc(Cl)cc(Cl)c1)c1cccs1	74.2% (inactive)
COc1ccc(C(=O)CCNc2cccc(Cl)c2)cc1	10.7% (inactive)
Cc1ccc(NC(=O)COC(=O)CCC(=O)c2cccs2)cc1	-6.9% (inactive)
CCOc1ccc(-c2nn(-c3ccccc3)cc2/C=C2\SC(=S)N(Cc3ccco3)C2=O)cc1	-2.18% (inactive)
COc1ccccc1C1=NC(c2ccc(C)cc2)N=C1C (centres undefined)	7.88% (inactive)
COc1ccc(N2C(=O)C3NN=C(C(=O)OCc4ccccc4)C3C2=O)cc1 (centres undefined)	1.18% (inactive)
Cc1cccc(NC(=S)N(CCN(C)C)Cc2cc3cccc(C)c3[nH]c2=O)c1	12.2% (inactive)
CSC1=NC(C)(C)C=C(/C=C/c2ccc(Cl)cc2)N1	-4.38% (inactive)
Cc1c(C(=O)N2CCN(C)CC2)oc2ccc(S(=O)(=O)N3CCOCC3)cc12	-4.68% (inactive)
Cc1cc(C(=O)NC(C)c2ccncc2)no1 (centres undefined)	-9.57% (inactive)
CCn1c2c(c(C)cc1=O)C(=O)CC(C)(C)C2	-1.17% (inactive)
CC(=O)c1ccc(N2Cc3ccccc3C3(CCOCC3)C2=N)cc1	-1.43% (inactive)
COc1ccccc1CC(=O)NC1CCCc2ccccc21 (centres undefined)	1.93% (inactive)
Cc1cc(Nc2ccc3c(c2)OCCO3)n2nc(C)nc2n1	1.27% (inactive)
CCOC(=O)C1=Nc2ccccc2/C1=C\c1c(O)n(C)c(=O)n(C)c1=O	-4.93% (inactive)
CCOC(=O)C(=O)Nc1ccccc1C(=O)OCC	-3.74% (inactive)
CC(=O)Nc1cc(C(F)(F)F)ccc1OCC1CCCO1 (centres undefined)	4.74% (inactive)
Cc1ccc(-c2cc(C(F)(F)F)n3ncc(C(=O)N4CCCCC4c4cccnc4)c3n2)cc1 (centres undefined)	9.06% (inactive)
COc1cccc(-c2cc(C(F)(F)F)n3nc(C(=O)N4CCCCC4c4cccnc4)cc3n2)c1 (centres undefined)	-1.53% (inactive)
CCN1CCN(C(=S)Nc2ccsc2C(=O)OC)CC1	2.48% (inactive)

Structure (SMILES)	inhibition
COc1ccc(CCNC(=O)COC(=O)COc2ccc(C#N)cc2)cc1	3.53% (inactive)
O=C(Nc1nnc(CCc2ccccc2)s1)c1cccs1	-0.19% (inactive)
Cc1ccc(Cc2cnc(NC(=O)c3ccco3)s2)cc1	-0.28% (inactive)
O=C(Nc1nnc(Cc2ccc(Cl)cc2)s1)c1cccs1	-8% (inactive)
O=C(Nc1nnc(Cc2ccccc2)s1)c1cccs1	-2.7% (inactive)
CCOC(=O)c1oc2cccc(O)c2c1CN1CCOCC1	1.91% (inactive)
CC(=N/O)/C(=N\O)c1ccc(C)o1	5.71% (inactive)
O=C1CC(N2CCN(Cc3ccc4c(c3)OCO4)CC2)C(=O)N1c1cccc2ccccc12 (centres undefined)	-7.76% (inactive)
CCOC(=O)c1c(NC(=O)COC(=O)c2cc(OC)c(OC)cc2[N+](=O)[O-])sc(C)c1C	0.78% (inactive)
O=C(Nc1ccc(Cl)cc1)N1CCCC1	1.26% (inactive)
O=C(Nc1cccc(Cl)c1)N1CCCC1	-2.82% (inactive)
N#Cc1c(-c2ccc(Cl)cc2Cl)nc2n(c1=O)CCS2	-1.19% (inactive)
O=C(Cn1cnc2c(nnn2-c2ccccc2)c1=O)N1CCOCC1	3.36% (inactive)
CCOc1ccc(-n2c(C)nc3c(cnn3-c3ccc(Cl)cc3)c2=O)cc1	-1.94% (inactive)
Cc1ccc(OCC(=O)Nc2ccc(N3CCN(C(=O)c4ccc(C)cc4)CC3)cc2)cc1	-3.04% (inactive)
Cc1ccccc1OCC(=O)Nc1ccc(N2CCN(S(C)(=O)=O)CC2)cc1	-6.69% (inactive)
CCOC(=O)N1CCN(c2cc(C)nc3nc(C)nn23)CC1	-2.69% (inactive)
CCSCc1nnc(SCC(=O)Nc2ccc(OC)cc2)n1C	7.37% (inactive)
CCSCc1nnc(SCC(=O)Nc2cccc(C(C)=O)c2)n1C	-4.22% (inactive)
CSc1cccc(NC(=O)CSc2ccc(C)cc2)c1	52.9% (inactive)
COc1cccc(NC(=O)CSc2nnc(C)s2)c1	-3.98% (inactive)
Nn1c(CN2CCCCC2)nc2ccccc2c1=O	4.4% (inactive)
Cc1csc(NC(=O)CS(=O)(=O)c2ccccc2)n1	-3.27% (inactive)
O=C(OCC(=O)N1CCCCCC1)c1ccc([N+](=O)[O-])cc1Cl	20.3% (inactive)
OC(COc1ccc(OCc2ccccc2)cc1)CN1CCCCC1 (centres undefined)	3.57% (inactive)

Structure (SMILES)	inhibition
Cc1ccccc1OCc1nnc(SCC(=O)NCc2ccco2)n1C	-6.74% (inactive)
Cc1ccc(S(=O)(=O)NC(CC(C)C)C(=O)Nc2nccs2)cc1 (centres undefined)	-11.9% (inactive)
COc1ccc(CCNCC(O)Cn2ccc3ccccc32)cc1OC (centres undefined)	-9.67% (inactive)
COc1ccccc1NCC(O)Cn1c2ccccc2c2ccccc21 (centres undefined)	2.53% (inactive)
CC(C)N(Cc1cc2ccccc2[nH]c1=O)C(=O)c1cccnc1	-8.2% (inactive)
COc1ccc(S(=O)(=O)N2C(=O)/C(=C3\SC(N)=NC3=O)c3ccccc32)cc1	-3.28% (inactive)
Oc1oc(-c2ccccc2)nc1/C=N/c1nccs1	-8.45% (inactive)
CCCCOc1ccc(-c2nc(/C=N/c3nccs3)c(O)o2)cc1	25.4% (inactive)
COc1ccc2nc(/N=C/c3c(C)[nH]n(-c4ccc(C)cc4)c3=O)sc2c1	33% (inactive)
COc1ccc2nc(/N=C/c3c(C)[nH]n(-c4ccc(C)cc4C)c3=O)sc2c1	6.1% (inactive)
Cc1ccccc1CN1CCN(c2ccc(Cl)cc2)CC1	6.57% (inactive)
N/C(=N\OS(=O)(=O)c1ccc(Cl)cc1)c1cccnc1	-1.48% (inactive)
COCc1nn2c(N)c(C#N)cnc2c1-c1ccccc1	4.73% (inactive)
Cc1nn2c(N)c(C#N)cnc2c1-c1ccccc1	-6.08% (inactive)
O=C(NCCc1c[nH]c2ccccc12)c1cnccn1	2.35% (inactive)
O=[N+]([O-])c1ccc(C(O)C(CO)NC(=S)Nc2ccccc2)cc1 (centres undefined)	-0.74% (inactive)
Cc1ccc(NC(=S)NC(CO)C(O)c2ccc([N+](=O)[O-])cc2)cc1 (centres undefined)	-9.71% (inactive)
Cn1c(-c2ccccc2)c(C(=O)CC#N)c2ccccc21	7.31% (inactive)
Cn1cc(C(=O)Cc2ccccc2)c2ccccc21	0.26% (inactive)
Cn1cc(C(N)=O)c2ccccc21	-2.82% (inactive)
CCn1c(-c2ccccc2)c(C(=O)CCl)c2ccccc21	76.1% (inactive)
Cc1ccc(-c2ccc(NC(=O)C3C4C=CC(C4)C3C(=O)O)cc2)o1 (centres undefined)	66.8% (inactive)
COCCCN(CCC#N)C(=O)c1c(-c2c(Cl)cccc2Cl)noc1C	-10.4% (inactive)
Cc1cc([N+](=O)[O-])ccc1NC(=O)c1cccc(NC(=O)C(C)C)c1	10.8% (inactive)
COc1cc(NC(=O)c2ccc([N+](=O)[O-])cc2)ccc1NC(=O)C(C)C	2.5% (inactive)

Structure (SMILES)	inhibition
COc1ccc(NC(=O)CCSc2nnc(C)s2)cc1	-0.89% (inactive)
CC(=O)Nc1ccc(S(=O)(=O)N2CCCC(C(=O)O)C2)cc1 (centres undefined)	0.58% (inactive)
FC(F)(F)c1cccc(Oc2nc(-c3ccccc3)nnc2C(F)(F)F)c1	8.03% (inactive)
FC(F)(F)c1nnc(-c2ccccc2)nc1Sc1ccc(Cl)cc1	36.4% (inactive)
FC(F)(F)c1nnc(-c2ccccc2)nc1N1CCCC1	-1.21% (inactive)
CNc1nc(-c2ccccc2)nnc1C(F)(F)F	-2.77% (inactive)
Fc1ccc(Oc2nc(-c3ccccc3)nnc2C(F)(F)F)cc1	-3.97% (inactive)
Cc1ccc(Sc2nc(-c3ccccc3)nnc2C(F)(F)F)cc1	13.4% (inactive)
COC(=O)CC/C(O)=C1/C(=N)CC(C)(C)CC1=O	-9.88% (inactive)
CC1CCN(CCCNC(=O)COc2cc(=O)n(C)c3ccccc23)CC1	-0.28% (inactive)
O=C(CCn1c(=O)c2sccc2n(CC(=O)OCc2ccccc2)c1=O)NCc1ccccc1	-4.57% (inactive)
CCC(=O)N(C1=C(NC)C(=O)c2ccccc2C1=O)C(C)C	2.12% (inactive)
CC(=O)N(C1=C(N2CCOCC2)C(=O)c2ccccc2C1=O)c1ccc(C(=O)O)cc1	-1.19% (inactive)
CC(=O)N(Cc1ccc(F)cc1)C1=C(NCCc2ccccc2)C(=O)c2ccccc2C1=O	16.5% (inactive)
CCC(=O)N(C1=C(NC(C)C)C(=O)c2ccccc2C1=O)C(C)C	3.87% (inactive)
CCNC(=O)/C=C1\NC(C)(C)Cc2c1ccc1ccccc21	-3.91% (inactive)
O=C1OCCC1Sc1nc2ccccc2s1 (centres undefined)	6.97% (inactive)
O=C(CN1CCN(Cc2ccccc2Cl)C1=O)NCc1ccccn1	1.55% (inactive)
O=C(NCC1CCCO1)C(c1ccc(F)cc1)N(Cc1ccc(F)cc1)C(=O)Cn1nnc(-c2cccs2)n1 (centres undefined)	-8.2% (inactive)
O=C(NCCc1nc2ccccc2[nH]1)/C(=C/c1ccc2c(c1)OCO2)NC(=O)c1ccccc1	1.83% (inactive)
O=C(NCCc1nc2ccccc2[nH]1)/C(=C/c1ccc2c(c1)OCO2)NC(=O)c1ccccc1Cl	2.62% (inactive)
Nc1nc(N)nc(-c2ccccn2)n1	-3.41% (inactive)
Cc1n[nH]c(C)c1Cc1c(F)cccc1Cl	-0.71% (inactive)
CC(NCc1ccc(Cl)cc1Cl)C(O)c1ccccc1 (centres undefined)	5.99% (inactive)
